Inconclusive results are not listed. Calls of active or inactive are those of the source. Calls follow the shape of the dose curve; as a rule, active = well fitted curve in the direction sought with a large enough effect; inconclusive = small, poorly fitted or top-dose-only effect, or another doubt; inactive = no such curve, though single readings can be large; an effect the other way counts as inactive or inconclusive.
Potency is read from the fitted curve at half-maximal effect.

The nature of the first test: Quantitative High-Throughput drug screen in 47 multiple myeloma cell lines against the NCATS MIPE library collection: KMS21BM_JCRB cell viability assay (AID 1918974). Conditions: ATP luminescence, 48 h; viability: at 45.8 µM. A digest of the protocol:
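Steps: seed 500 cells per well; pin-transfer MIPE 4.0 library; incubate 48 h at 37C, 5% CO2, humidified; add CellTiter-Glo, 5 min room temperature; read luminescence.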
In the case of `CCCCOc1ccc(CC(=O)NO)cc1`, the Potency is 14.8 µM (active).
One may read the viability as a read-out of living cells in per cent, often relative to untreated cells. As to `Nc1ccc(S(=O)(=O)Nc2ccccn2)cc1`, the “viability” value was 144% (inactive).
Regarding `Cc1nnc(NS(=O)(=O)c2ccc(N)cc2)s1`, the Potency was 0.418 µM (active).
With `NS(=O)(=O)c1cc2c(cc1Cl)NC(C(Cl)Cl)NS2(=O)=O` (centres undefined), the “viability” value was 204% (inactive).

The nature of another test: Quantitative High-Throughput drug screen in 47 multiple myeloma cell lines against the NCATS MIPE library collection: KMS26_JCRB cell viability assay (AID 1918975). Also: nearly all actives have a fitted effect of over 45% in size.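 As to viability (% of DMSO): 100% = DMSO-treated wells and 0% = wells with media only.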 Conditions: KMS26 myeloma cells viability, CellTiter-Glo ATP, 48 h; series mostly up to 45.8 µM; viability (% of DMSO): at the top concentration. A digest of the protocol:
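qHTS of the MIPE 4.0 collection: 500 myeloma cells/well, 48 h drug exposure at 37C in 5% CO2, then CellTiter-Glo for 5 min at room temperature before luminescence reading.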
(In general: ATP-based viability assays read luminescence as a measure of living cells.)
`CC(C)(Sc1cc(C(C)(C)C)c(O)c(C(C)(C)C)c1)Sc1cc(C(C)(C)C)c(O)c(C(C)(C)C)c1`: the “viability (% of DMSO)” value is 102% (inactive).
As to `COc1cc2ncnc(Nc3cccc(Cl)c3)c2cc1OC`, the Potency was 23.5 µM (active).
The same measure, in the same setting: the same measure for `CCCCOc1ccc(CC(=O)NO)cc1`: 10.5 µM (active).
`NC(=O)c1cccc(N)c1`: the “viability (% of DMSO)” value is 156% (inactive).
The same measure, in the same setting: the same measure for `CCn1cc(C(=O)O)c(=O)c2cc(F)c(N3CCN(C)CC3)cc21`: 112% (inactive); for `COc1cnc(NS(=O)(=O)c2ccc(N)cc2)nc1`: 125% (inactive).
`C[C@@H](CN1CC(=O)NC(=O)C1)N1CC(=O)NC(=O)C1`: the “viability (% of DMSO)” value is 114% (inactive).
Turning to `Nc1nc(N)c2nc(CNc3ccc(C(=O)NC(CCC(=O)O)C(=O)O)cc3)cnc2n1` (centres undefined), the Potency is 0.0264 µM (active).
Still for that read-out and setting: in the case of `CCCCc1oc2ccc(NS(C)(=O)=O)cc2c1C(=O)c1ccc(OCCCN(CCCC)CCCC)cc1` it was 14.8 µM (active).
For `Nc1ccc(S(=O)(=O)Nc2ccccn2)cc1`, the “viability (% of DMSO)” value was 124% (inactive).
As to `CC1(C)[C@H](C(=O)O)N2C(=O)C[C@H]2S1(=O)=O`, the “viability (% of DMSO)” value is 143% (inactive).
For the compound `CCCOc1ccc(C(=O)OCCN(CC)CC)cc1N`, the “viability (% of DMSO)” value was 145% (inactive).
Regarding `COc1ccc(C(=O)CC(=O)c2ccc(C(C)(C)C)cc2)cc1`, the Potency is 7.43 µM (active).
As to `OC(Cn1cncn1)(Cn1cncn1)c1ccc(F)cc1F`, the “viability (% of DMSO)” value was 127% (inactive).

A short description of another test: Quantitative High-Throughput drug screen in 47 multiple myeloma cell lines against the NCATS MIPE library collection: MMM1_PLB cell viability assay (AID 1918976). Also: nearly all actives have a fitted effect of over 35% in size. Conditions: MMM1 myeloma cells viability, CellTiter-Glo, 48 h; series mostly up to 45.8 µM; viability (% of control): at the top concentration. Put shortly:
(§1)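 ATP-based luminescence (CellTiter-Glo, 5 min RT incubation) quantified surviving cells following two days' treatment with MIPE 4.0 agents at 37 °C, 5% CO2.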
Take `Cc1nnc(C(=O)NC(C)(C)c2nc(C(=O)NCc3ccc(F)cc3)c(O)c(=O)n2C)o1`: the Potency is 7.43 µM (active).
Turning to `CC[C@H](C)C(=O)O[C@H]1C[C@@H](C)C=C2C=C[C@H](C)[C@H](CC[C@@H]3C[C@@H](O)CC(=O)O3)[C@H]21`, the Potency is 14.8 µM (active).
As to `COc1cc2ncnc(Nc3cccc(Cl)c3)c2cc1OC`, the Potency is 11.8 µM (active).
On to `CCCCOc1ccc(CC(=O)NO)cc1`, for which the Potency is 13.2 µM (active).
Still for that read-out and setting: in the case of `CCCCc1oc2ccc(NS(C)(=O)=O)cc2c1C(=O)c1ccc(OCCCN(CCCC)CCCC)cc1` it was 7.43 µM (active).
Consider `COC(=O)Nc1nc2ccc(S(=O)c3ccccc3)cc2[nH]1` (centres undefined), for which the “viability (% of control)” value is 127% (inactive).
Still for that read-out and setting: the same measure for `O=C(O)C1CCCN(CCC=C(c2ccccc2)c2ccccc2)C1` (centres undefined): 125% (inactive).
For `Cc1nnc(NS(=O)(=O)c2ccc(N)cc2)s1`, the “viability (% of control)” value is 138% (inactive).
As to `COc1ccc(C(=O)CC(=O)c2ccc(C(C)(C)C)cc2)cc1`, the Potency is 4.69 µM (active).
The same measure, in the same setting: in the case of `OC(Cn1cncn1)(Cn1cncn1)c1ccc(F)cc1F` it was 10.5 µM (active).

The nature of a further test: Quantitative High-Throughput drug screen in 47 multiple myeloma cell lines against the NCATS MIPE library collection: MOLP8_DSMZ cell viability assay (AID 1918977). Also: nearly all actives have a fitted effect of over 45% in size.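 As to viability (% of control): 100% = DMSO-only wells and 0% = media-only wells without cells.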 Conditions: MOLP8 myeloma viability, CellTiter-Glo ATP luminescence, 48 h; series mostly up to 45.8 µM; viability (% of control): at the top concentration. A digest of the protocol: as §1
Take `CN1CCN(c2c(F)cc3c(=O)c(C(=O)O)cn(CCF)c3c2F)CC1`: the “viability (% of control)” value was 105% (inactive).
Same read-out and setting: the same measure for `Cc1nnc(C(=O)NC(C)(C)c2nc(C(=O)NCc3ccc(F)cc3)c(O)c(=O)n2C)o1`: 87.6% (inactive); for `CC(C)(Sc1cc(C(C)(C)C)c(O)c(C(C)(C)C)c1)Sc1cc(C(C)(C)C)c(O)c(C(C)(C)C)c1`: 99.6% (inactive); for `O=C(O)c1cn(C2CC2)c2cc(N3CCNCC3)c(F)cc2c1=O`: 113% (inactive).
Consider `COc1cc2ncnc(Nc3cccc(Cl)c3)c2cc1OC`, for which the Potency is 20.9 µM (active).
Turning to `Cc1ccnc2c1NC(=O)c1cccnc1N2C1CC1`, the “viability (% of control)” value was 94% (inactive).
The same measure, in the same setting: in the case of `CCOC(=O)c1ccc(OC(=O)CCCCCN=C(N)N)cc1` it was 91.5% (inactive); in that of `CCn1cc(C(=O)O)c(=O)c2cc(F)c(N3CCN(C)CC3)cc21`, 104% (inactive); in that of `CCOc1cc(N)c(Cl)cc1C(=O)NCC1CN(Cc2ccc(F)cc2)CCO1` (centres undefined), 93% (inactive).
In the case of `COc1cnc(NS(=O)(=O)c2ccc(N)cc2)nc1`, the “viability (% of control)” value was 108% (inactive).
Same read-out and setting: the same measure for `Nc1nc(N)c2nc(CNc3ccc(C(=O)NC(CCC(=O)O)C(=O)O)cc3)cnc2n1` (centres undefined): 85.7% (inactive).
Take `CCCCc1oc2ccc(NS(C)(=O)=O)cc2c1C(=O)c1ccc(OCCCN(CCCC)CCCC)cc1`: the Potency is 16.6 µM (active).
As to `Nc1ccc(S(=O)(=O)Nc2ccccn2)cc1`, the “viability (% of control)” value was 113% (inactive).
Still for that read-out and setting: the same measure for `C[C@@H]1CN(c2c(F)c(N)c3c(=O)c(C(=O)O)cn(C4CC4)c3c2F)C[C@H](C)N1`: 131% [at 23.2 µM] (inactive).
On to `O=C(O)C1CCCN(CCC=C(c2ccccc2)c2ccccc2)C1` (centres undefined), for which the Potency is 0.0059 µM (active).
`NC(=O)c1cccnc1`: the “viability (% of control)” value was 97.4% (inactive).
As to `CCCN[C@H]1CCc2nc(N)sc2C1`, the “viability (% of control)” value was 131% (inactive).
On the same count and under the same terms, in the case of `O=S(=O)(O)CCS` it was 121% (inactive); in that of `CCCOc1ccc(C(=O)OCCN(CC)CC)cc1N`, 128% (inactive).
On the same count and under the same terms, in the case of `CN1CCN(c2c(F)cc3c(=O)c(C(=O)O)cn4c3c2OCN4C)CC1` it was 124% (inactive).
As to `NS(=O)(=O)c1cc2c(cc1Cl)NC(C(Cl)Cl)NS2(=O)=O` (centres undefined), the “viability (% of control)” value is 103% (inactive).

A further test can be described thus: Quantitative High-Throughput drug screen in 47 multiple myeloma cell lines against the NCATS MIPE library collection: NCIH929_DSMZ cell viability assay (AID 1918978). Also: nearly all actives have a fitted effect of over 35% in size. Conditions: NCI-H929 myeloma viability, CellTiter-Glo ATP, 48 h; series mostly up to 45.8 µM; viability, % of control: at the top concentration. Put shortly: as §1
Take `CN1CCN(c2c(F)cc3c(=O)c(C(=O)O)cn(CCF)c3c2F)CC1`: the “viability, % of control” value was 94.2% (inactive).
Take `Cc1nnc(C(=O)NC(C)(C)c2nc(C(=O)NCc3ccc(F)cc3)c(O)c(=O)n2C)o1`: the “viability, % of control” value was 108% (inactive).
Turning to `O=C(O)c1cn(C2CC2)c2cc(N3CCNCC3)c(F)cc2c1=O`, the “viability, % of control” value was 123% (inactive).
For `CCOC(=O)c1ccc(OC(=O)CCCCCN=C(N)N)cc1`, the “viability, % of control” value was 114% (inactive).
`NC(=O)c1cccc(N)c1`: the Potency is 16.6 µM (active).
Regarding `CCn1cc(C(=O)O)c(=O)c2cc(F)c(N3CCN(C)CC3)cc21`, the “viability, % of control” value was 114% (inactive).
As for `CCOc1cc(N)c(Cl)cc1C(=O)NCC1CN(Cc2ccc(F)cc2)CCO1` (centres undefined), the “viability, % of control” value is 113% (inactive).
`CC(=O)[C@H]1CC[C@H]2[C@@H]3CCC4=CC(=O)CC[C@]4(C)[C@H]3CC[C@]12C`: the “viability, % of control” value is 88.3% (inactive).
As for `C[C@@H](CN1CC(=O)NC(=O)C1)N1CC(=O)NC(=O)C1`, the Potency is 16.6 µM (active).
With `Nc1nc(N)c2nc(CNc3ccc(C(=O)NC(CCC(=O)O)C(=O)O)cc3)cnc2n1` (centres undefined), the “viability, % of control” value is 100% (inactive).
The same measure, in the same setting: the same measure for `CCC(C)(C)c1ccc(CC(C)CN2C[C@@H](C)O[C@@H](C)C2)cc1` (some centres undefined): 78.4% (inactive).
For `CCCCc1oc2ccc(NS(C)(=O)=O)cc2c1C(=O)c1ccc(OCCCN(CCCC)CCCC)cc1`, the Potency was 18.7 µM (active).
For `N[C@@H](Cc1ccc(O)c(O)c1)C(=O)O`, the “viability, % of control” value was 108% (inactive).
On the same count and under the same terms, in the case of `Nc1ccc(S(=O)(=O)Nc2ccccn2)cc1` it was 106% (inactive).
For `C[C@@H]1CN(c2c(F)c(N)c3c(=O)c(C(=O)O)cn(C4CC4)c3c2F)C[C@H](C)N1`, the “viability, % of control” value is 127% [at 23.2 µM] (inactive).
Still for that read-out and setting: the same measure for `O=C(O)C1CCCN(CCC=C(c2ccccc2)c2ccccc2)C1` (centres undefined): 133% (inactive).
Still for that read-out and setting: the same measure for `NC(=O)c1cccnc1`: 94.8% (inactive).
With `CC1(C)[C@H](C(=O)O)N2C(=O)C[C@H]2S1(=O)=O`, the “viability, % of control” value is 127% (inactive).
The same measure, in the same setting: the same measure for `O=S(=O)(O)CCS`: 124% (inactive); for `CCCOc1ccc(C(=O)OCCN(CC)CC)cc1N`: 94.7% (inactive); for `CN1CCN(c2c(F)cc3c(=O)c(C(=O)O)cn4c3c2OCN4C)CC1`: 123% (inactive).
On the same count and under the same terms, in the case of `Cc1nnc(NS(=O)(=O)c2ccc(N)cc2)s1` it was 112% (inactive).
In the case of `COc1ccc(C(=O)CC(=O)c2ccc(C(C)(C)C)cc2)cc1`, the Potency is 1.32 µM (active).
`NS(=O)(=O)c1cc2c(cc1Cl)NC(C(Cl)Cl)NS2(=O)=O` (centres undefined): the “viability, % of control” value is 103% (inactive).
As for `OC(Cn1cncn1)(Cn1cncn1)c1ccc(F)cc1F`, the “viability, % of control” value is 122% (inactive).

Source of the values: PubChem BioAssay (NCATS).
